# Measurements reported in PubChem BioAssay AID1440 (NMMLSC, 2008).
# The campaign covered roughly 220,000 compounds. Fewer than 10 were called active. Another 92% or so got no clear call; they are omitted. The rule behind the calls is not given here. These entries were drawn from the full list.
# Target: Guanine nucleotide-binding protein G(o) subunit alpha (Homo sapiens) + Regulator of G-protein signaling 19 (Homo sapiens) (UniProt P09471+P49795)
# Experiment: regulators of RGS19 binding to Galphao, biochemical, multiplexed bead flow cytometry (AID 1440);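 note: fluorescent Galpha o activated by aluminum fluoride binding bead-coupled RGS19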
# Conditions: at 10 µM
# Chain of Guanine nucleotide-binding protein G(o) subunit alpha (Homo sapiens) + Regulator of G-protein signaling 19 (Homo sapiens) (P09471 whole entry, looked up): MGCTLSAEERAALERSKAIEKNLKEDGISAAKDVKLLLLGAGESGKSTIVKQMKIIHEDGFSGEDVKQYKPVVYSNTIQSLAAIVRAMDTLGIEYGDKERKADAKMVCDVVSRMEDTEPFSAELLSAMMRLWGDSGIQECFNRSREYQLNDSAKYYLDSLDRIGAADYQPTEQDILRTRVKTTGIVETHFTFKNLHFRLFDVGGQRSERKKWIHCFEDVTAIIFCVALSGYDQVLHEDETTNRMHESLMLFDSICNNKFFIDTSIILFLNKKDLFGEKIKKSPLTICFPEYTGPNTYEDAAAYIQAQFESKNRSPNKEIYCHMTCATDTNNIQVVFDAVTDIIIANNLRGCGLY
# Chain of Guanine nucleotide-binding protein G(o) subunit alpha (Homo sapiens) + Regulator of G-protein signaling 19 (Homo sapiens) (P49795 whole entry, looked up): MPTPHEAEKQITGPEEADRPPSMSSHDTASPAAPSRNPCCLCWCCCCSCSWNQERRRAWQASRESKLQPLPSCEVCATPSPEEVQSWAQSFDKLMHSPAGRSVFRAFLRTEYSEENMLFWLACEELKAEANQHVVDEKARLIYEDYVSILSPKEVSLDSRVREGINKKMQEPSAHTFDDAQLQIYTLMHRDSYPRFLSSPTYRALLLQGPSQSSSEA
row,Structure (SMILES),binding response (% of control) [%]
1,O=C(c1ccccc1)N1CCCCCC1,58.2
2,O=C(NC1CCCC1)C1CCC(CNS(=O)(=O)c2cccs2)CC1 (configuration not stated),88.8
3,CCOC(=O)c1ccc(N2CN=C3SCC(=O)N3C2)cc1,94.6
4,COc1ccc(-c2[nH]nc3c2C(c2ccsc2)C(C#N)=C(N)O3)cc1 (configuration not stated),80.2
5,COc1ccccc1NC(=O)CSc1nnc(C2CCCCC2)n1C,50.3
6,CC/C(Cc1ccccc1)=N/NC(=O)c1cccc(Br)c1,130
7,COC(=O)c1c(CSc2cccc(C)c2)noc1C(=O)NCc1ccco1,102
8,CC(C)COCC1CC2(CC(C)C(=O)CC2=O)C(=O)O1 (configuration not stated),56.6
9,CCc1nnc(NC(=O)COC(=O)CN2C(=O)c3ccccc3C2=O)s1,62.2
10,COCCn1c(SCC(=O)c2ccc3c(c2)OCCO3)nnc1C(C)C,59.5
11,Cc1onc(-c2c(Cl)cccc2Cl)c1C(=O)Nn1cnnc1,102
12,CCc1ncc(C(=O)c2ccc(OC)cc2)n1C,108
13,O=C(CN1CCCCCC1=O)OCc1ncc(-c2ccccc2)o1,96.5
14,O=C1Nc2ccccc2/C1=C\c1cccn1-c1ccc(OC(F)(F)F)cc1,63.3
15,Cc1ccc(C(=O)CSc2nc(N)cc(=O)[nH]2)cc1,64.8
16,C/C(=N\NC(=O)CSc1nc2nc(C)cc(C)n2n1)c1ccccc1,96.1
17,O=C(NCCCCC(NC(=O)c1ccc([N+](=O)[O-])cc1)C(=O)O)c1ccc([N+](=O)[O-])cc1 (configuration not stated),95.5
18,CCOC(=O)Cn1nc(/C=C/c2ccc(C)cc2)ccc1=O,-18.6
19,COC(=O)c1sccc1-c1ccc(C(=O)Nc2ccccc2)o1,122
20,Cc1ccc(-c2cc(C(=O)OCC(=O)Nc3cc(C)on3)c3ccccc3n2)c(C)c1,81.7
21,O=C(CSc1nc2ccccc2c(=O)n1CC1CCCO1)NCC1CCCO1 (configuration not stated),94.2
22,COC(=O)C(NC(=O)Nc1ccccc1OC)C(C)C (configuration not stated),93.4
23,CCOC(=O)C1=C(C)NC2=C(C(=O)c3ccccc32)C1c1cccnc1 (configuration not stated),104
24,CC(=O)Nc1ccc(OCC=C(Cl)Cl)cc1,82.1

row,Structure (SMILES),binding response (% of control) [%]
1,O=C(NCc1ccccc1)c1ccccc1OCC(=O)N1CCCCC1,38.1
2,NC(=S)N/N=C1\CCSc2ccc(Cl)cc21,69
3,Cc1ccc(S(=O)(=O)c2c(N)n(Cc3ccco3)c3nc4ccccc4nc23)cc1C,92.1
4,Cc1ccc(C(=O)NNC(=O)C2CCN(Cc3ccccc3)CC2)cc1,96.2
5,CC1(C)C2CCC1(CS(=O)(=O)NCc1ccc(C(=O)O)cc1)C(=O)C2 (configuration not stated),107
6,C[C@H](NS(=O)(=O)c1ccccc1F)C(=O)OCC(=O)N1CCc2ccccc21,106
7,CC(=O)c1cc2c(cc1NS(=O)(=O)c1ccccc1)OCO2,94.9
8,Clc1ccc(Cc2noc(CN3CCN(c4ccccc4)CC3)n2)c(Cl)c1,-14.4
9,CC1(C)Cc2c(c(N3CCOCC3)nc3snc(N)c23)CO1,20.9
10,O=S1(=O)C=CC(N2CCOCC2)C1 (configuration not stated),162
11,CCC(=O)NCCc1cc2cc(C)c(C)cc2[nH]c1=O,96.3
12,Cc1noc(C)c1C(=O)Nc1cccnc1,77.2
13,Cc1ccc(S(=O)(=O)N2CCSC2)cc1C,113
14,COC(=O)Cc1c(C)nc2nc(-c3ccc(Cl)cc3)[nH]n2c1=O,112
15,CC(C)(C#N)NC(=O)c1ccco1,87.8
16,Cc1cc2cc(CN(Cc3ccco3)C(=O)NCc3ccccc3)c(=O)[nH]c2cc1C,98.1
17,COc1ccc(-c2nc(-c3ccccc3)nc(N3CCN(C)CC3)c2C#N)cc1,114
18,O=S1(=O)CCN2C(Cc3ccc(SC(F)F)cc3)=CSC2=N1,121
19,Cc1ccc(Cl)c(NC(=O)COC(=O)c2ccccc2C(=O)c2ccc(Cl)c([N+](=O)[O-])c2)c1Cl,115
20,CCCCN1c2ccccc2N(CCCO)c2cc(C)nnc21,99
21,O=C(NCC(c1cccnc1)N1CCN(c2ccc(F)cc2)CC1)C1CCCCC1 (configuration not stated),104
22,CC12CC(c3ccccc3O1)N(C(=O)c1ccco1)C(=O)N2c1ccccc1 (configuration not stated),95.1
23,Cn1cnnc1SCC(=O)N1N=C2/C(=C/c3ccco3)CCCC2C1c1ccco1 (configuration not stated),61.5
24,CC(NS(=O)(=O)c1cccc(Cl)c1)C(=O)Nc1ccc(-c2nc3ccccc3s2)cc1 (configuration not stated),115

row,Structure (SMILES),binding response (% of control) [%]
1,Cc1nn(Cc2ccc(Cl)cc2)c(C)c1N,8.58
2,CC(C)SCCCCOc1ccc2ccccc2c1,88.9
3,CCOC(=O)c1nnn(-c2nc(N3CCCC3)nc(N3CCCC3)n2)c1-c1ccccc1,112
4,CN(C)S(=O)(=O)c1ccc(C(=O)Nc2nnc(SCc3ccccc3)s2)cc1,-32.2
5,Cc1cc(C)n(C2CCCCC2OC(=O)c2ccccc2)n1 (configuration not stated),110
6,CC1CN(S(=O)(=O)c2cccc(-c3cn4ccccc4n3)c2)CC(C)O1 (configuration not stated),105
7,O=C(CSc1nnc(COc2ccc(Cl)cc2)o1)N1c2ccccc2CCc2ccccc21,98.2
8,COc1ccc(Cc2nc3ccc(S(N)(=O)=O)cc3[nH]2)cc1OC,56.5
9,COc1ccc(C(=O)CN(C(=O)c2ccc(Cl)cc2)N2C(=O)C3CCCCC3C2=O)cc1 (configuration not stated),103
10,Cc1c(NC(=O)CSc2nc3c(cnn3-c3ccccc3)c(=O)[nH]2)c(=O)n(-c2ccccc2)n1C,125
11,CC(C)CC1=C/C(=C/c2ccc(-c3ccccc3)o2)C(=O)O1,71.1
12,Cc1ccc(Cl)c(OCCN2CCCC(C)C2)c1 (configuration not stated),118
13,Cc1cc(=O)n2[nH]c(SCc3ccccc3)nc2n1,102
14,O=C(c1ccccc1F)N1CCN(c2ccccc2)CC1,64.3
15,Cn1cc(CN(CCCN2CCOCC2)C(=S)Nc2cccc(Cl)c2)c2ccccc21,-17
16,COC(=O)c1cc(OC)c(OC)cc1NC(=S)N1CCCC(CO)C1 (configuration not stated),98.1
17,Cc1ccc(NC(=O)N(Cc2ccco2)Cc2cc3cc(C)cc(C)c3nc2Cl)cc1,92.8
18,CCOc1ccc(-c2nnc(N)o2)cc1,71.8
19,CC(=O)Nc1ccc(NC(=O)Oc2ccccc2)cc1,99.1
20,CCOC(=O)c1c(C)n(-c2ccc(OC)cc2)c2c(C/C(C)=N/O)c(Br)c(OC)c(O)c12,120
21,COc1cccc(C2=CC(c3ccc(OC)c(OC)c3OC)n3nnnc3N2)c1 (configuration not stated),102
22,O=Nc1c(O)n(Cc2ccc(Cl)c(Cl)c2)c2ccccc12,70.4
23,CCOC(=O)c1nnc(-c2cccs2)nc1NC(C)C,220
24,CCOC(=O)c1nnn(-c2nc(OC)nc(N3CCCCC3)n2)c1-c1ccccc1,69.6
